D1 antag: human D1 dopamine receptor antagonism; P21728; activity change, negative = inhibition, % at 10 µM; 360,000 tested, 3.2% active; HEK293 TREx D1 cells, calcium flux, dopamine EC80; hits give low values; AID 504652; in the data active = activity change below about -30%; also: % is scaled to controls: 0 for no effect and ±100 for the full control effect
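HEK293 T-REx cells expressing inducible, force-coupled D1 receptor; no-wash Ca dye, 30–90 min RT. Cmpd → 180 s read at 1 Hz → EC80 DA → 180 s read.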
D1 potentiator: enhances dopamine response at the human D1 receptor; potentiation, % at 10 µM; P21728; HEK293 TREx D1 cells, calcium flux, dopamine EC20 potentiation; AID 504651; 360,000 tested, 0.036% active; in the data active = potentiation above about 30%; also: 0% is about no effect
D1 ag: activates the human D1 dopamine receptor; HEK293 T-REx D1 cells, calcium flux, agonist mode; activation, % at 2 µM; 360,000 tested, 1% active; also: 0% is about no effect
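Agonism was scored from calcium flux recorded over 180 s (1 read/s) after pintool compound addition, following a 10-cycle baseline. Cells were inducible force-coupled HEK293 TREx D1, plated overnight at 30 C and loaded with no-wash calcium dye.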
TRHR ag: agonists of human TRH receptor; 360,000 tested, 0.18% active; P34981; TRHR cells, calcium flux fluo-8, FDSS agonist mode; activation, % at 2 µM; also: 0% is about no effect
Target sequence (P34981 whole entry, looked up): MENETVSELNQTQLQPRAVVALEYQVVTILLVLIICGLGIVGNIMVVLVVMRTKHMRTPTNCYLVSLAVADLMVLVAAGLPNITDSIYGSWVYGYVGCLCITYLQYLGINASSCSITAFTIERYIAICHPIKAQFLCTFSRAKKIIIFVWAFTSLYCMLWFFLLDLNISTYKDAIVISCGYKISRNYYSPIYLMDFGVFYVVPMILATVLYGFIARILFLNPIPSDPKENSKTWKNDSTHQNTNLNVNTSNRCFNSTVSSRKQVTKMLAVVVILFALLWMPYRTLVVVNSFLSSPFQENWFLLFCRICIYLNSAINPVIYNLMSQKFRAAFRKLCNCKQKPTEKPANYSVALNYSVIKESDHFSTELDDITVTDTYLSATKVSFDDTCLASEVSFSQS
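Agonist-mode FDSS calcium read (Ex 480/Em 530, 1 s cycles) in 1536-well TRHR cells with fluo-8 dye, after 10-cycle baseline and 23 nL compound addition; TRH at EC20 (10 nM final) added afterwards for the enhancer phase.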
TRHR enhancer: allosteric enhancers of human TRH receptor. P34981. TRHR cells, fluo-8 calcium fluorescence, EC20 TRH enhancement. enhancement, % at 2 µM. 360,000 tested, 0.66% active. AID 493056; in the data active = enhancement above about 30%; also: 0% is about no effect
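TRHR-expressing cells loaded with fluo-8 calcium dye were read kinetically (ex 480/em 530) during compound addition, then stimulated with an EC20 of TRH (10 nM final). Enhancement of the Gq-mediated intracellular calcium response was scored.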
Numbers without * were called inactive; . = not tested or not shown; ! = repeats disagree. In the library only some 4.7% were active in any assay of this set; here they are far more common. Rule as the data show it, unless noted: active = activation above about 30%; inactive = the rest.

SMILES	D1 antag	D1 potentiator	D1 ag	TRHR ag	TRHR enhancer
CN(C)Cc1cc2ccccc2c2c1COC2	1	-1	5	0	-1
CC1(C)CSC(=NCc2ccccc2)N1C(=O)c1cccc([N+](=O)[O-])c1	-38*	-5	85*	56*	-29
CCc1ccccc1NC(=O)Cn1cc(C(=O)c2ccc(Cl)cc2)c(=O)c2ccc(C)nc21	-5	1	2	1	5
CCn1cc([N+](=O)[O-])c(C(=O)N2N=C(c3ccc(OC)cc3OC)CC2c2ccccc2O)n1 (configuration not stated)	-31*	-2	5	0	13
O=C(Nc1ccccc1)C1CC(=O)n2ncnc2N1 (configuration not stated)	-4	6	3	1	-5
CCc1c(C)nc(N2CCN(c3ccc(F)cc3)CC2)[nH]c1=O	-9	-5	7	1	2
Cc1ccc(/C=C2/Sc3ccc(C(=O)N4CCN(C)CC4)cc3NC2=O)cc1	-82*	-24	17	1	29
COc1ccc(-c2sc(Nc3ccccc3)n[n+]2-c2ccc(F)cc2)cc1Br	-4	4	-1	0	-2
COc1ccc(-c2nc(CS(=O)(=O)CC(=O)NCCCN3CCN(C)CC3)c(C)o2)cc1	-38*	-5	0	0	1
CCN(CC)CCNC(=O)c1ccc(NC(=O)c2ccc(C(=O)c3ccccc3)cc2)cc1	-38*	-7	2	1	6
CSc1cccc(-c2nnc(NC(=O)c3cccc(N4C(=O)CCC4=O)c3)o2)c1	6	2	0	0	0
O=C(CCC(=O)NNC(=O)COc1ccc(Br)cc1)NCc1ccccc1	-34*	-1	0	0	5
CCN1C(=O)/C(=C\N2CCN(C(=O)c3ccco3)CC2)SC1=S	6	-1	4	1	0
CCCCCCCCCCSc1n[nH]c(NC(C)=O)n1	-41*	-9	0	0	0
COCCCn1c(N)c(-c2nc3ccccc3n2C)c2nc3ccccc3nc21	-4	-2	77*	22	3
CC1=CC2=NC(=O)/C(=C/c3coc4ccc(Cl)cc4c3=O)C(=N)N2O1	-10	2	231*	185*	28
Cc1ccc2ncc(C(=O)NC(C)c3ccccc3)c(=O)n2c1 (configuration not stated)	-34*	-2	0	-1	7
Cc1ccc(N2CCN(C(=O)c3c(C)oc4nc(C)nc(N5CCCC5)c34)CC2)c(C)c1	-2	2	1	1	0
Cc1nc(Cl)c2c(n1)NC1=C(O2)C(=O)CCC1	-11	-8	38*	13	3
Cc1cccc(N2C(=O)CSC23CCCCC3)c1	-34*	-8	2	0	1
Cc1cc(OC(C)C(=O)N(Cc2ccc(N(C)C)cc2)Cc2ccco2)ccc1Cl (configuration not stated)	-5	-1	1	0	0
COC(=O)c1ccc2[nH]c(CO)c(-c3ccccc3)c2c1	-9	-2	8	1	-1
CC(C)C[C@@H](CN(C)N=O)N(C[C@H](Cc1ccccc1)N(CCc1ccccc1)N=O)N=O	-2	-1	15	1	-5
CCN(C(=O)c1cc(S(=O)(=O)N2CCCCC2)c[nH]1)c1ccc(OC)cc1	-1	-3	0	-1	7
COc1ccc(C(=O)Nc2ccc(OCc3cc(=O)n4ccccc4n3)cc2)cc1	-10	-3	0	0	10
SMILES	D1 antag	D1 potentiator	D1 ag	TRHR ag	TRHR enhancer
Cc1ccc2nc(SCc3ccc([N+](=O)[O-])cc3)[nH]c2c1	-35*	-5	3	2	-11
Oc1ccc(Cl)cc1Nc1nc2ccccc2n2cnnc12	0	-3	0	0	-6
CCn1cc(C(=O)NCc2ccc(Cl)cc2)c(=O)c2cc(S(=O)(=O)N(C)C3CCCCC3)ccc21	4	3	4	1	-1
CN1CCc2nc3sc(C(=O)Nc4c(F)cccc4F)c(N)c3cc2C1	5	-5	0	0	23
FC(F)(F)c1cccc(-c2nc3nc(Cl)c(Cl)nc3[nH]2)c1	-35*	-8	33*	7	-14
CCOC(=O)c1[nH]c2ccc(OCC)cc2c1NC(=O)CN1CCCC(C)C1 (configuration not stated)	-36*	-6	3	0	5
COc1ccc(S(=O)(=O)NCc2ccc3c(c2)CCN3C(=O)c2ccccc2)cc1OC	7	-1	1	-1	-4
COc1ccc(Nc2cc(C(=O)NCCCN3CCN(c4ccccc4F)CC3)c3ccccc3n2)c(OC)c1	-42*	-2	0	0	-1
CN(C(=O)COC(=O)c1ccccc1OCc1ccc(F)cc1)C1CCS(=O)(=O)C1 (configuration not stated)	-31*	-6	-1	1	12
COC(=O)c1ccccc1NC(=O)N1CCC(N2CCN(Cc3ccc(F)cc3)C(=O)C2=O)CC1	-39*	-1	-1	0	0
CCc1ccc2oc(=O)cc(CN3CCN(CCO)CC3)c2c1	-50*	-1	5	1	5
C=C1CCC[C@]2(C)C[C@H]3OC(=O)C(CN[C@@H](C)c4ccccc4)[C@H]3CC12 (some centres not stated)	29	-2	36*	2	0
CS(=O)(=O)N1CCC(C(=O)Nc2ccc(Cl)c(Cl)c2)CC1	-59*	-5	20	4	-12
CCCCCCc1cc2cc(C(=O)OCC)c(=O)oc2cc1O	-1	3	16	13	3
COCCn1c(C)cc(C(=O)CSc2cc(C)c3ccccc3n2)c1C	-38*	-8	2	-1	-6
O=C(NNC(=O)C1CCCC1)c1ccccc1F	-13	-6	1	-1	35*
O=C(CCCN1C(=O)C(c2ccccc2)Oc2cccnc21)Nc1ccc(Br)cc1F (configuration not stated)	1	-6	3	0	-3
Cc1cccc(-c2nc3c4ccccc4nc(NCCc4ccccc4)n3n2)c1	7	-5	2	1	-10
COc1ccc(CCNC(=O)CCc2c(C)nc3cc(-c4ccccc4OC)nn3c2C)c(OC)c1	-4	-5	0	0	-2
COc1ccccc1NC(=O)c1cc2cc3ccc(OC)c(Cl)c3nc2s1	-3	-1	0	1	5
O=C1CCNc2ccc(-c3ccccc3)cc21	-13	-8	68*	17	9
O=C(Cn1c(=O)oc2cc(S(=O)(=O)N3CCCC3)ccc21)Nc1cccc(C(F)(F)F)c1	-39*	-3	11	-1	-3
CCOC(=O)N1CCc2c(sc(NCc3ccc(N(C)C)cc3)c2C(=O)Nc2ccccc2OCC)C1	2	1	0	-1	6
